In the supplement of paper PMC8371130:
Where a name gives a salt, the structure may show the parent alone.

Tested on: HL-1
Assay: relative cell viability (CellTiter-Glo) vs DMSO control (% of DMSO control); higher = more viable cells
How it was run: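 Viability of HL-1 mouse atrial cardiomyocytes was assessed by CellTiter-Glo luminescence and normalised to vehicle-treated control cells. Cells were plated in 384-well plates at 1000 cells per well with compounds at 40, 200, 1000 or 5000 nM in 0.01% DMSO, and one day later were placed at 1% O2 for 48 h, then reoxygenated for 24 h, or kept in normoxia for the same duration.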

[1] = oxygen condition: hypoxia 48 h (1% O2) + reoxygenation 24 h, 40 nM
[2] = oxygen condition: hypoxia 48 h (1% O2) + reoxygenation 24 h, 200 nM
[3] = oxygen condition: hypoxia 48 h (1% O2) + reoxygenation 24 h, 1000 nM
[4] = oxygen condition: hypoxia 48 h (1% O2) + reoxygenation 24 h, 5000 nM
[5] = oxygen condition: normoxia 72 h, 40 nM
[6] = oxygen condition: normoxia 72 h, 200 nM
[7] = oxygen condition: normoxia 72 h, 1000 nM
[8] = oxygen condition: normoxia 72 h, 5000 nM

| Compound | relative cell viability [1] | relative cell viability [2] | relative cell viability [3] | relative cell viability [4] | relative cell viability [5] | relative cell viability [6] | relative cell viability [7] | relative cell viability [8] |
| --- | --- | --- | --- | --- | --- | --- | --- | --- |
| Cc1ccccc1N1C(=O)c2cc(S(N)(=O)=O)c(Cl)cc2NC1C (stereo not drawn) [Metolazone] | 104 | 107 | 107 | 111 | 109 | 110 | 112 | 116 |
| O=c1c(-c2ccc(O)cc2)coc2cc(O)ccc12 [Daidzein] | 107 | 102 | 105 | 113 | 107 | 107 | 105 | 118 |
| COCCOC(=O)C1=C(C)NC(C)=C(C(=O)OC(C)C)C1c1cccc([N+](=O)[O-])c1 (stereo not drawn) [Nimodipine] | 109 | 108 | 109 | 107 | 108 | 109 | 103 | 104 |
| CCN(Cc1ccncc1)C(=O)C(CO)c1ccccc1 (stereo not drawn) [Tropicamide] | 102 | 99.4 | 101 | 107 | 99.4 | 102 | 101 | 104 |
| C=CC(=O)Nc1cc(Nc2nccc(-c3cn(C)c4ccccc34)n2)c(OC)cc1N(C)CCN(C)C | 97.1 | 94.4 | 91.5 | 104 | 95.5 | 93.1 | 89.4 | 108 |
| CCN1CCN(c2cc(-c3ccc(F)cc3)c3c(n2)CCCCCC3)CC1 [Blonanserin] | 101 | 99.5 | 91.2 | 49.4 | 103 | 93.3 | 93.5 | 51.2 |
| Cc1cnc(C(=O)NCCc2ccc(S(=O)(=O)NC(=O)NC3CCCCC3)cc2)cn1 [Glipizide] | 109 | 108 | 108 | 109 | 106 | 97.1 | 106 | 110 |
| NC(CO)C(=O)NNCc1ccc(O)c(O)c1O (stereo not drawn) [Benserazide] | 107 | 101 | 111 | 110 | 97.3 | 104 | 102 | 107 |
| Nc1ccn([C@@H]2O[C@H](CO)[C@@H](O)[C@H]2O)c(=O)n1 [Cytidine] | 101 | 101 | 105 | 106 | 106 | 107 | 101 | 106 |
| C[C@]12CCC3=C4CCC(=O)C=C4CC[C@H]3[C@@H]1CC[C@@]2(O)CC#N [Dienogest] | 103 | 104 | 106 | 103 | 105 | 102 | 107 | 107 |
| CCC(CC)[C@H](NC(C)=O)[C@@H]1[C@H](O)[C@@H](C(=O)O)C[C@H]1NC(=N)N [Peramivir Trihydrate] | 101 | 99.2 | 107 | 111 | 112 | 109 | 103 | 116 |
| COc1cc(C(=O)NC2CCCNC2)cc(OC)c1OC (stereo not drawn) [Troxipide] | 103 | 109 | 106 | 110 | 109 | 110 | 116 | 113 |
| CN(C)C(=N)NC(=N)N [Metformin hydrochloride] | 98.4 | 104 | 105 | 109 | 105 | 96.6 | 104 | 109 |
| Clc1ccc(C(Cn2ccnc2)OCc2ccc(Sc3ccccc3)cc2)c(Cl)c1 (stereo not drawn) [Fenticonazole nitrate] | 102 | 102 | 105 | 107 | 102 | 98 | 101 | 104 |
| CNC[C@@H](O)c1ccc(O)c(O)c1 [L-Adrenaline] | 102 | 99.7 | 100 | 99.2 | 100 | 101 | 95.7 | 95.4 |
| Cc1c(N(C)C)c(=O)n(-c2ccccc2)n1C [Amidopyrine] | 107 | 111 | 109 | 114 | 107 | 105 | 110 | 118 |
| O=S(=O)(O)Oc1ccc(C(c2ccc(OS(=O)(=O)O)cc2)c2ccccn2)cc1 [Sodium Picosulfate] | 107 | 109 | 108 | 116 | 110 | 111 | 112 | 116 |
| COc1cc2nccc(Oc3ccc(NC(=O)C4(C(=O)Nc5ccc(F)cc5)CC4)cc3)c2cc1OC | 109 | 112 | 111 | 115 | 112 | 110 | 107 | 120 |
| CC[C@@H](CO)NCCN[C@@H](CC)CO [Ethambutol HCl] | 100 | 93.4 | 102 | 112 | 90.2 | 91.3 | 102 | 3.47 |
| CC(C)NCC(O)COc1ccc(COCCOC(C)C)cc1 (stereo not drawn) [Bisoprolol] | 93.2 | 103 | 87.2 | 101 | 90.8 | 101 | 85.4 | 108 |
| CC1CCc2cc(F)cc3c(=O)c(C(=O)O)cn1c23 (stereo not drawn) [Flumequine] | 104 | 98.4 | 117 | 108 | 106 | 120 | 104 | 98.2 |
